Hit rate of the full screen: of about 310,000 compounds, about 18,000 (5.8%) were called active. Roughly 22% stayed inconclusive and do not appear here. The entries come from a sample that favours actives as a whole. Entries that show only a call come without a potency. Values without a mark were called inactive. Calls follow the shape of the dose curve; as a rule, active = well fitted inhibition curve with a large enough effect; inconclusive = small, poorly fitted or top-dose-only effect, or another doubt; inactive = no such curve, though single readings can be large or run the other way.
Test: Primary qHTS for delayed death inhibitors of the malarial parasite plastid, 48 hour incubation
Details: P. falciparum luciferase growth in erythrocytes; series mostly up to 28.7 µM
Description: The goal of this screen is to discover new antimalarial compounds that act by inhibiting the development of the apicoplast in the malarial parasite Plasmodium falciparum. The biochemical processes that make this organelle essential for erythrocytic stage parasites are not well understood. However, antibiotics such as azithromycin and tetracycline, which target the apicoplast translational machinery, have a potent antimalarial effect.
We have developed a cell-based assay that measures parasite growth based on the expression of an integrated copy of a firefly luciferase reporter. To detect small molecules that cause this "delayed death" phenotype, erythrocytes infected with the luciferase-expressing parasites were incubated with compounds for either one or two generations, corresponding to 48 and 96 hours, respectively. Compounds that inhibit parasite growth in the second generation, but not the first, should be enriched in antimalarials that target the apicoplast. Growth inhibition is detected by a decrease in luciferase activity.
Assay Provider: David Fidock and Eric Ekland, Columbia University
Keywords: NIH Roadmap, MLPCN, MLI, MLSMR, qHTS, NCGC, qHTS, malaria, luciferase, viability
Four microliters of culture medium (RPMI 1640 with 0.5% w/v Albumax (GIBCO), 24 mM sodium bicarbonate and 10 ug/mL gentamycin) were dispensed by a Multi-drop Combi into white solid 1536-well plates (Grenier) and 23 nL compound was added by a pin tool. Four microliters of infected erythrocytes (2% hematocrit, 0.1% parasitemia final concentration) in culture medium were dispensed and the plates incubated for 48 hours at 37 C in 5% CO2. Two microliters of luciferase detection reagent was added and luminescence was detected by a ViewLux (PerkinElmer) reader.
Potency is read from the fitted curve at half-maximal effect.

SMILES | Potency
CC[C@]1([C@H]2O[C@@H]([C@@H]3O[C@](O)(CO)[C@@H](C)C[C@H]3C)C[C@H]2C)CC[C@@H]([C@]2(C)CC[C@@]3(C[C@@H](O)[C@@H](C)[C@@H]([C@H](C)[C@H](OC)[C@H](C)C(=O)O)O3)O2)O1 | 0.0169 µM (active)
COc1ccc(C2CC(c3ccc([N+](=O)[O-])cc3)=NN2C(C)=O)cc1 (configuration not stated) | inactive
COc1cc(OC)cc(C(=O)Nc2nnc(SCC(=O)NCC3CCCO3)s2)c1 (configuration not stated) | inactive
C=C(C)COc1ccc(-c2nc(N)ncc2-c2ccccc2OC)c(O)c1 | inactive
O=C1Nc2ccc(Br)cc2/C1=N/N=C/C1=C(N2CCOCC2)C(=C\c2ccccc2)/CC1 | inactive
O=C(O)c1ccccc1C(=O)Nc1nc(-c2ccccc2)cs1 | inactive
CC(C)C(c1nnnn1Cc1ccccc1)N1CCC(C(N)=O)CC1 (configuration not stated) | inactive
O=c1cc(CN2CCN(S(=O)(=O)/C=C/c3ccccc3)CC2)c2ccc(O)cc2o1 | 13.1 µM (active)
CC(=O)N1CCc2c(sc(NC(=O)CCS(=O)(=O)c3ccc(C)cc3)c2C(N)=O)C1 | inactive
COc1cc(NS(=O)(=O)c2ccc3ccccc3c2)c2ncccc2c1 | 4.15 µM (active)
Cc1onc(-c2ccccc2)c1C(=O)N1CCN(S(=O)(=O)c2ccccc2C(F)(F)F)CC1 | inactive
CCOC(=O)CC1C(=O)NCCN1C(=O)COc1ccc(Br)cc1C (configuration not stated) | inactive
CCn1c(SCC(=O)NCC2CCCO2)nc2ccccc21 (configuration not stated) | inactive
Cc1ccc2nc(SCC(=O)NC3CCCC3)[nH]c2c1 | inactive
NS(=O)(=O)c1cccc(NC(=O)CN2CCCc3ccccc32)c1 | inactive
CCOC(=O)c1nnn2c3ccccc3c(=O)n(C)c12 | inactive
Cc1cc(C(=O)NC2CCN(Cc3ccccc3)CC2)n[nH]1 | inactive
Oc1ccc(Br)cc1/C=N/Nc1ccccn1 | 1.47 µM (active)
Cc1ccc(N2CC(C(=O)Nc3cc(Cl)ccc3-n3cncn3)CC2=O)cc1 (configuration not stated) | inactive
O=S(=O)(Nc1ccccc1)c1ccc(NS(=O)(=O)c2cccs2)cc1 | inactive
O=C1NCC(=O)N(Cc2ccccc2)/C1=C/c1ccccc1 | inactive
O=C(Nc1ccccc1)N1CCN(C(=O)Nc2ccccc2)CC1 | inactive
CN(C)S(=O)(=O)c1ccc(N2CCCC2)c(C(=O)Nc2ccc(Br)cc2F)c1 | 5.22 µM (active)
NC(=O)CC(NC(=O)Cc1ccc(Br)cc1)c1ccc(NC2CC3CCC2C3)c([N+](=O)[O-])c1 (configuration not stated) | inactive
CC(C)NS(=O)(=O)c1ccc(OCC(=O)NC2CCCCCC2)cc1 | inactive
COc1ccc(/C=C2\SC(=O)N(CCC(=O)NCCCn3ccnc3)C2=O)cc1 | inactive

SMILES | Potency
Cc1ccc(N(C(=O)c2snc(C(N)=O)c2N)C(C(=O)NCC2CCCO2)c2c[nH]c3ccccc23)cc1 (configuration not stated) | 7.38 µM (active)
O=C(NCCCN1CCOCC1)c1cc(-c2ccccc2F)no1 | inactive
O=C(Cn1cnc2ccccc21)Nc1ccccc1-c1ccccc1 | inactive
COc1ccccc1CNC(=O)Cn1cc2c(n1)CCCC2 | inactive
O=C1C=C(c2cccc(Br)c2)C[C@@H](c2ccc(F)cc2)C1 | 2.94 µM (active)
OC(CNCC1CCCO1)Cn1c2ccc(Br)cc2c2cc(Br)ccc21 (configuration not stated) | 0.586 µM (active)
Cc1cc(C)nc(NS(=O)(=O)c2ccc(N3C(=O)C4CCCCC4C3=O)cc2)n1 (configuration not stated) | inactive
Cc1ccccc1Nc1c([N+](=O)[O-])ccc2nonc12 | inactive
CCOc1c(Nc2cccc(Cl)c2)c(=O)c1=O | 7.38 µM (active)
Cc1cccc(COc2ccccc2/C=N/Nc2ccc([N+](=O)[O-])cc2)c1 | inactive
CCCCC1(C(=O)OCC)NC(c2ccc(O)cc2)C2C(=O)N(c3ccccc3)C(=O)C21 (configuration not stated) | inactive
COc1ccccc1CNS(=O)(=O)c1c(C)[nH]c(C)c1C(=O)N1CCCCC1 | inactive
Cc1cc(OCCCN2CCN(Cc3ccccc3)CC2)ccc1[N+](=O)[O-] | inactive
NC(=O)Nc1cccc(C(F)(F)F)c1 | inactive
Cc1ccc2nc3c(cc(C(=O)NCCc4ccccc4)c(=N)n3CC3CCCO3)c(=O)n2c1 (configuration not stated) | 2.08 µM (active)
O=C(/C=C/c1ccco1)NC(=S)Nc1ccccc1Br | inactive
O=C(O)C1=NN(c2c(F)c(F)cc(F)c2F)C(=O)CC1 | inactive
O=S(=O)(c1ccc(-c2ccno2)s1)N1CCCCC1 | inactive
COc1ccc(OC)c(NC(=O)c2sc3nc(C)cc(C)c3c2N)c1 | inactive
COc1ccc(CNC(=O)CN2CCC(n3nnc4cc(F)ccc43)CC2)cc1 | inactive
CCc1ccc(-c2cc(C(=O)NN3CCN(C)CC3)c3ccccc3n2)cc1 | inactive
O=C(O)c1ccc(N/N=C/c2cn(-c3ccccc3)nc2-c2cccs2)cc1 | 0.828 µM (active)
CCCC(=O)Nc1nnc(-c2ccccc2)o1 | inactive
Cc1cccc(-n2nc3c(c2NC(=O)c2cc4ccccc4o2)CS(=O)(=O)C3)c1 | inactive
CCC(C)(C)n1nnnc1C(c1ccc(OC)c(OC)c1)N1CCN(C(=O)c2ccco2)CC1 (configuration not stated) | inactive
Cc1c(NS(=O)(=O)c2cc(C(=O)NCCc3ccc(F)cc3)cc(Cl)c2Cl)c(=O)n(-c2ccccc2)n1C | inactive

Source: PubChem BioAssay AID504832 (National Center for Advancing Translational Sciences (NCATS), 2011)
